Data published in PubChem BioAssay (NCATS).
Inconclusive results are not listed. The source made the active and inactive calls. Calls come from the whole dose curve; as a rule, active = well fitted inhibition curve with a large enough effect; inconclusive = small, poorly fitted or top-dose-only effect; inactive = flat fitted curve, though single readings scatter.

Molecular target: Dual specificity protein kinase CLK4 (Homo sapiens) (UniProt Q9HAZ1)
Experiment: qHTS Assay for Inhibitors of CDC-like Kinase 4 (ADP-FP Assay) (AID 1795); note: nearly all actives have a fitted effect of over 60% in size
Conditions: Transcreener ADP fluorescence polarization; series mostly up to 50 µM
Method: NIH Molecular Libraries Probe Production Centers Network [MLPCN] NIH Chemical Genomics Center [NCGC] MLPCN Grant: 1R03MH084827-01 Assay Submitter (PI): Tom Misteli NCGC Assay Overview: Clk4 (Invitrogen cat # PV3839) was assayed using ATP and the RS repeat peptide (AnaSpec cat # 61722) as substrates using Transcreener (trade mark), a competitive fluorescence polarization (FP) assay. For the present assay, we used the Orange TranscreenerTM ADP2 (BellBrooks Labs, Madison, Wis) detection system to monitor ADP production in the kinase reaction. […] This allows the ADP tracer to freely rotate leading to a decrease in the observed FP value. The amount of ADP produced can then be calculated using a calibration curve. The positive control for the assay was TG003 (Sigma-Aldrich, cat # 300801-52-9) which is a Clk4 inhibitor [2].
NCGC Assay Protocol Summary: Two uL/well of substrate-buffer solution (100 uM RS peptide, 1 uM ATP, 25 mM Tris pH7.5, 10 mM MgCl2, 0.5 mM EGTA, 2.5 mM DTT, 0.01% Triton X-100 final concentration) was dispensed into 1,536-well assay plates (Greiner, solid black medium-binding plates) with Aurora Discovery BioRAPTR Flying Reagent Dispenser (FRD; Beckton-Dickenson). Using a Kalypsys pin tool equipped with a 1,536-pin tool, 23 nL of compound solution was transferred to the assay plate. Two uL/well Clk4-buffer solution (6.25 nM Clk4, 25 mM Tris pH 7.5, 10 mM MgCl2, 0.5 mM EGTA, 2.5 mM DTT, 0.01% Triton X-100, final concentration) was then added using the FRD yielding a total kinase reaction volume of 4 uL/ well. Then 4 uL/well of detection mixture (4 nM orange fluorescent tracer, 1 ug/mL ADP antibody, final concentration) was then added after an hour and the polarization signal was measured using the EnVision plate reader (PerkinElmer, Waltham, MA) after 30 min of room temperature incubation using the following filters and program settings: BODIPY TMR FP dual Enh mirror (barcode 682); BODIPY-TMR 531 (barcode 105) excitation; BODIPY-TMR FP P/S polarized 595 nm filters (barcodes 210 and 211, respectively); 100% light; 150 flashes; 1.35 G-factor; Detector gains were 685 for the 1st detector; 630 for the 2nd detector.
Potency is the fitted concentration of half-maximal effect.

Sequence of Dual specificity protein kinase CLK4 (Homo sapiens) (Q9HAZ1 whole entry, looked up): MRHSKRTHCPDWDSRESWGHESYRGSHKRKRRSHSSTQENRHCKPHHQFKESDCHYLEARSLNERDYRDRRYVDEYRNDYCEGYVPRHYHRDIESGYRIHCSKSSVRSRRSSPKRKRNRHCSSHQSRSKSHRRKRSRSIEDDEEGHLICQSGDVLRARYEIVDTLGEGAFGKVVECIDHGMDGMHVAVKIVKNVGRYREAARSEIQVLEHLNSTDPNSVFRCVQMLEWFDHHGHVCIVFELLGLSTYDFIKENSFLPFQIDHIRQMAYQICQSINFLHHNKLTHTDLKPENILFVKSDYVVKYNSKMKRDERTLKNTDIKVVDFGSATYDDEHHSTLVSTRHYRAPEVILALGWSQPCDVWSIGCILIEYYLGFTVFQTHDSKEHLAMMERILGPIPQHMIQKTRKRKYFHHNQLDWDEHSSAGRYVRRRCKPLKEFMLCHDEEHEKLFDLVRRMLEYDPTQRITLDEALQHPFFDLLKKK

Potency, inactive:
O=c1cnc2cnc(Oc3cccc(Cl)c3)nc2n1C[C@H]1CCCO1
Cc1nc2cnc(N3CCN(C)CC3)nc2n(CCC#N)c1=O
O=c1c(-c2ccccc2)nc2cnc(Nc3ccccc3)nc2n1Cc1cccs1
CCNc1ncc2nc(-c3cn(C)c4ccccc34)c(=O)n(-c3ccccc3)c2n1
c1cncc(-c2cncnc2NC2CCNCC2)c1
COCCn1c(=O)c(-c2ccc(Cl)cc2)nc2cnc(OCc3ccccc3)nc21
COc1cccc(-c2cncnc2NC2CCNCC2)c1
FC(F)(F)c1ccccc1-c1nccc(N2CCNCC2)n1
COc1ncc2nc(-c3ccc(F)cc3)c(=O)n(-c3ccccc3)c2n1
COc1ccc(CNc2cc(-c3ccoc3)ncn2)c(OC)c1
c1ccc(Nc2cc(-c3ccoc3)ncn2)cc1
COc1ccc(-n2c(=O)c(-c3cccs3)nc3cncnc32)cc1
COc1ccc(-c2nc3cnc(N4CCNCC4)nc3n(Cc3cccs3)c2=O)cc1
CN(C)c1ncc2nc(-c3ccc(F)cc3)c(=O)n(Cc3cccs3)c2n1
COc1cccc(Cn2c(=O)c(-c3ccc(F)cc3)nc3cnc(N(C)C)nc32)c1
CN(C)c1ncc2nc(-c3cc(F)cc(F)c3)c(=O)n(C[C@H]3CCCO3)c2n1
CN(C)c1ncc2nc(-c3ccc(F)cc3)c(=O)n(C)c2n1
COc1ccc(-c2nc3cnc(Oc4ccccc4)nc3n(CCC#N)c2=O)cc1
Cn1cc(-c2nc3cnc(Oc4ccccc4)nc3n(C)c2=O)c2ccccc21
N#Cc1ccccc1-c1nc(NCCN2CCOCC2)c2ccccc2n1
O=c1c(-c2ccccc2)nc2cnc(N3CCNCC3)nc2n1-c1ccccc1
COc1ccc(Oc2ncc3ncc(=O)n(C)c3n2)cc1
CN(C)c1ccc(-c2nc(NCCN3CCOCC3)c3ccccc3n2)cc1
CCNc1ncc2nc(-c3cccs3)c(=O)n(C)c2n1
CCNc1ncc2nc(-c3ccccc3)c(=O)n(Cc3cccs3)c2n1
CN1CCN(c2ncc3ncc(=O)n(CCC#N)c3n2)CC1
CCNc1ncc2nc(-c3ccc(F)cc3)c(=O)n(CCOC)c2n1
O=c1c(-c2cc(F)cc(F)c2)nc2cnc(Nc3ccccc3)nc2n1C[C@H]1CCCO1
COc1ccc(-c2nc3cnc(Nc4ccccc4)nc3n(C[C@H]3CCCO3)c2=O)cc1
CCNc1ncc2nc(-c3ccc(OC)cc3)c(=O)n(C[C@H]3CCCO3)c2n1
COc1ncc2nc(C)c(=O)n(C3CC3)c2n1

Potency, active:
CCNc1ncc2ncc(=O)n(C3CC3)c2n1 12.6 µM
c1csc(CNc2ncnc3ccc(-c4ccoc4)cc23)c1 0.0501 µM
COc1cccc(-c2nc(NCc3ccccc3)c3ccccc3n2)c1 2.24 µM
COc1cccc(-c2ccc3ncnc(N4CCN(C)CC4)c3c2)c1 2.24 µM
COc1ccc(-n2c(=O)cnc3cnc(N(C)C)nc32)cc1 11.2 µM
CN1CCN(c2ncnc3ccc(-c4ccc5c(c4)OCO5)cc23)CC1 0.158 µM
COCCNc1ncnc2ccc(-c3cccc(OC)c3)cc12 0.501 µM
CC(=O)NCCNc1ncnc2ccc(-c3cccc(NS(C)(=O)=O)c3)cc12 8.91 µM
CN(C)c1ncnc2ccc(-c3cccnc3)cc12 12.6 µM
